# Results from PubChem BioAssay (NCATS).
# The source made the active and inactive calls. The call rests on the fitted dose curve; in most records, active means well fitted curve in the direction sought with a large enough effect; inactive means no such curve, though single readings can be large or run the other way.
# Molecular target: Alpha-galactosidase A (Homo sapiens) (UniProt P06280)
# Test: Counterscreen for Glucocerebrosidase Inhibitors: qHTS Assay for Human alpha-Galactosidase at pH 4.5 (AID 992)
# Conditions: purified enzyme, fluorogenic substrate; series mostly up to 76.9 µM
# Summary of the method: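 Each compound is preincubated briefly with 2 nM enzyme before substrate addition (80 uM); plates then sit 20 min at ambient temperature, are quenched with 1M NaOH/1M glycine, and read fluorometrically.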
# Alpha-galactosidase A (Homo sapiens), sequence (P06280 whole entry, looked up): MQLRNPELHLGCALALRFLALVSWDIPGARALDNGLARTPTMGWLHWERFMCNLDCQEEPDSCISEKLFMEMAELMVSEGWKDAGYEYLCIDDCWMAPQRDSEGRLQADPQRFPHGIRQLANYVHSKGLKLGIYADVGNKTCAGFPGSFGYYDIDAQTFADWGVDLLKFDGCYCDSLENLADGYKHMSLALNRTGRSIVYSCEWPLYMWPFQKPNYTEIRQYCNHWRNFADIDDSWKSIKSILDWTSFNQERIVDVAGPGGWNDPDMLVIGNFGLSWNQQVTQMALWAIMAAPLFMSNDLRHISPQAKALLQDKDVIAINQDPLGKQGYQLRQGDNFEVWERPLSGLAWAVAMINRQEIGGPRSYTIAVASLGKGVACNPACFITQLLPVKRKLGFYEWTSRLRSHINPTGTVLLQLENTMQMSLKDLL
row,SMILES,outcome
1,CN(C)CCC=C1c2ccccc2C=Cc2ccccc21,inactive
2,NCCCCCC(=O)O,inactive
3,CN(C)C(=O)C(CCN1CCC(O)(c2ccc(Cl)cc2)CC1)(c1ccccc1)c1ccccc1,inactive
4,O=C(Nc1ccc([N+](=O)[O-])cc1Cl)c1cc(Cl)ccc1O,inactive
5,Nc1nnc(-c2cccc(Cl)c2Cl)c(N)n1,inactive
6,C[C@](N)(Cc1ccc(O)c(O)c1)C(=O)O,inactive
7,CN1CCN(C2=Nc3cc(Cl)ccc3Nc3ccccc32)CC1,inactive
8,COc1ccc(C2CNC(=O)C2)cc1OC1CCCC1 (configuration not stated),inactive
9,Cc1cnc(C(=O)NCCc2ccc(S(=O)(=O)NC(=O)NC3CCCCC3)cc2)cn1,inactive
10,COc1nc(C)nc(Cl)c1NC1=NCCN1,inactive
11,CN1CCC(=C2c3ccccc3C=Cc3ccccc32)CC1,inactive
12,Cc1cc(C(C)(C)C)cc(C)c1CC1=NCCN1,inactive
13,COC(=O)Nc1nc2ccc(C(=O)c3cccs3)cc2[nH]1,inactive
14,CCCCc1oc2ccccc2c1C(=O)c1cc(I)c(OCCN(CC)CC)c(I)c1,inactive
15,O=C(C1CCCCC1)N1CC(=O)N2CCc3ccccc3C2C1 (configuration not stated),inactive
16,Nc1nc2c(ncn2COC(CO)CO)c(=O)[nH]1,inactive
17,NC(=O)OCC(COC(N)=O)c1ccccc1,inactive
